Structures can show the parent of a compound that is named as a salt.
Columns and labels:
[1] = system: E18 rat cortical neuron-glia co-culture; assay: fiber score / MBP score (myelination specific beyond OL differentiation) (ratio); higher = more myelination-specific MBP alignment; details: treatment time: 8 days (DIV5-DIV13)
Summary of the method: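 Reported values are fiber score (continuous MBP fiber length per Olig2+ nucleus) divided by MBP score (thresholded MBP area × intensity per Olig2+ nucleus). They come from primary E18 rat cortical co-cultures treated with library compounds at 1 or 5 µM in myelination medium from DIV5 to DIV13, then fixed in 4 % paraformaldehyde, immunostained for MBP and Olig2 with DAPI, and analysed over four 10X fields per well in duplicate wells.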

[2] = system: E18 rat cortical neuron-glia co-culture; assay: myelination (MBP fiber length per Olig2+ nucleus), % of 1 µM DAPT response (DMSO = 0) (% of DAPT); higher = more myelination, active = 50 or more; details: treatment time: 8 days (DIV5-DIV13)
Summary of the method: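 Rat cortical co-cultures from E18 tissue were dissociated with papain and plated at 20,000 cells/well on 96-well plates coated with poly-d-lysine/laminin. From DIV5 to DIV13, library compounds were added at 1 or 5 µM in myelination medium. After fixation in 4 % paraformaldehyde, cultures were immunostained for MBP and Olig2 and counterstained with DAPI, and four 10X fields were analysed in each of duplicate wells. The myelination value is the length of continuous straight MBP fibers per Olig2+ nucleus, normalised so that 0.1 % DMSO is 0 and a 1 µM positive control is 100.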

Structure (SMILES): CN[C@@H]1[C@H](O)[C@H](NC)[C@H]2O[C@@]3(O)C(=O)C[C@@H](C)O[C@H]3O[C@@H]2[C@H]1O [Spectinomycin]
- fiber score / MBP score ([1]; 1 µM): 0.923
- fiber score / MBP score ([1]; 5 µM): 1.03
- myelination ([2]; 1 µM): -3.04 (inactive)
- myelination ([2]; 5 µM): -4.31 (inactive)

Structure (SMILES): C[C@H](CS)C(=O)N1CCC[C@H]1C(=O)O [Captopril]
- fiber score / MBP score ([1]; 1 µM): 0.773
- fiber score / MBP score ([1]; 5 µM): 0.704
- myelination ([2]; 1 µM): -9.04 (inactive)
- myelination ([2]; 5 µM): -9.32 (inactive)

Structure (SMILES): COC(=O)Nc1nc2cc(C(=O)c3ccccc3)ccc2[nH]1 [Mebendazole]
- fiber score / MBP score ([1]; 1 µM): 0.624
- fiber score / MBP score ([1]; 5 µM): 0.207
- myelination ([2]; 1 µM): 71.4
- myelination ([2]; 5 µM): -22.3 (inactive)

Structure (SMILES): Cc1onc(-c2ccccc2)c1-c1ccc(S(N)(=O)=O)cc1 [Valdecoxib]
- fiber score / MBP score ([1]; 1 µM): 0.873
- fiber score / MBP score ([1]; 5 µM): 0.733
- myelination ([2]; 1 µM): -12.1 (inactive)
- myelination ([2]; 5 µM): -45.9 (inactive)

Structure (SMILES): CN1CCN2c3ncccc3Cc3ccccc3C2C1 (configuration not stated) [Mirtazapine]
- fiber score / MBP score ([1]; 1 µM): 0.861
- fiber score / MBP score ([1]; 5 µM): 1.07
- myelination ([2]; 1 µM): -13.9 (inactive)
- myelination ([2]; 5 µM): -4.21 (inactive)

Structure (SMILES): COc1ccccc1OCCNCC(O)COc1cccc2[nH]c3ccccc3c12 (configuration not stated) [Carvedilol]
- fiber score / MBP score ([1]; 1 µM): 0.762
- fiber score / MBP score ([1]; 5 µM): 0.794
- myelination ([2]; 1 µM): -38.4 (inactive)
- myelination ([2]; 5 µM): -16.8 (inactive)

Structure (SMILES): CN1CCCC(n2nc(Cc3ccc(Cl)cc3)c3ccccc3c2=O)CC1 (configuration not stated) [Azelastine]
- fiber score / MBP score ([1]; 1 µM): 0.861
- fiber score / MBP score ([1]; 5 µM): 0.855
- myelination ([2]; 1 µM): -2.34 (inactive)
- myelination ([2]; 5 µM): -2.84 (inactive)

Structure (SMILES): O=c1[nH]cnc2c1ncn2[C@H]1CC[C@@H](CO)O1 [2',3'-Dideoxyinosine]
- fiber score / MBP score ([1]; 1 µM): 1.07
- fiber score / MBP score ([1]; 5 µM): 0.869
- myelination ([2]; 1 µM): -2.19 (inactive)
- myelination ([2]; 5 µM): -10.5 (inactive)

Structure (SMILES): CCCCC1=NC2(CCCC2)C(=O)N1Cc1ccc(-c2ccccc2-c2nnn[nH]2)cc1 [Irbesartan]
- fiber score / MBP score ([1]; 1 µM): 0.679
- fiber score / MBP score ([1]; 5 µM): 0.752
- myelination ([2]; 1 µM): -12.8 (inactive)
- myelination ([2]; 5 µM): -10.8 (inactive)

Structure (SMILES): CCOC(=O)c1ccc(OC(=O)CCCCCNC(=N)N)cc1 [Gabexate]
- fiber score / MBP score ([1]; 1 µM): 0.709
- fiber score / MBP score ([1]; 5 µM): 0.799
- myelination ([2]; 1 µM): -20.3 (inactive)
- myelination ([2]; 5 µM): -14.2 (inactive)

Structure (SMILES): C[C@]12C[C@H](O)[C@H]3[C@@H](CCC4=CC(=O)CC[C@@]43C)[C@@H]1CC[C@@H]2C(=O)CO [Corticosterone]
- fiber score / MBP score ([1]; 1 µM): 0.706
- fiber score / MBP score ([1]; 5 µM): 0.702
- myelination ([2]; 1 µM): -7.15 (inactive)
- myelination ([2]; 5 µM): -4.49 (inactive)

Structure (SMILES): Nc1nc(F)nc2c1ncn2[C@@H]1O[C@H](CO)[C@@H](O)[C@@H]1O [Fludarabine]
- fiber score / MBP score ([1]; 1 µM): 0.675
- fiber score / MBP score ([1]; 5 µM): 0.885
- myelination ([2]; 1 µM): -29.4 (inactive)
- myelination ([2]; 5 µM): 34.3 (inactive)

Structure (SMILES): COc1cc(NC(C)CCCN)c2ncccc2c1 (configuration not stated) [Primaquine]
- fiber score / MBP score ([1]; 1 µM): 0.815
- fiber score / MBP score ([1]; 5 µM): 0.985
- myelination ([2]; 1 µM): -0.112 (inactive)
- myelination ([2]; 5 µM): 11.1 (inactive)

Structure (SMILES): CCc1nc(N)nc(N)c1-c1ccc(Cl)cc1 [Pyrimethamine]
- fiber score / MBP score ([1]; 1 µM): 1.86
- fiber score / MBP score ([1]; 5 µM): 2.19
- myelination ([2]; 1 µM): 398 (active)
- myelination ([2]; 5 µM): 655 (active)

Structure (SMILES): NC(Cc1cc(I)c(Oc2cc(I)c(O)c(I)c2)c(I)c1)C(=O)O (configuration not stated) [Thyroxine]
- fiber score / MBP score ([1]; 1 µM): 0.768
- fiber score / MBP score ([1]; 5 µM): 1.19
- myelination ([2]; 1 µM): -4.45 (inactive)
- myelination ([2]; 5 µM): 32 (inactive)

Structure (SMILES): CCc1cc(C(N)=S)ccn1 [Ethionamide]
- fiber score / MBP score ([1]; 1 µM): 0.983
- fiber score / MBP score ([1]; 5 µM): 1.1
- myelination ([2]; 1 µM): -1.99 (inactive)
- myelination ([2]; 5 µM): 3.35 (inactive)

Structure (SMILES): COc1c(N2C[C@@H]3CCCN[C@@H]3C2)c(F)cc2c(=O)c(C(=O)O)cn(C3CC3)c12 [Moxifloxacin]
- fiber score / MBP score ([1]; 1 µM): 0.766
- fiber score / MBP score ([1]; 5 µM): 0.689
- myelination ([2]; 1 µM): -12.3 (inactive)
- myelination ([2]; 5 µM): -17.6 (inactive)

Structure (SMILES): C=CC[C@@H]1/C=C(\C)C[C@H](C)C[C@H](OC)[C@H]2O[C@@](O)(C(=O)C(=O)N3CCCC[C@H]3C(=O)O[C@H](/C(C)=C/[C@@H]3CC[C@@H](O)[C@H](OC)C3)[C@H](C)[C@@H](O)CC1=O)[C@H](C)C[C@@H]2OC [Tacrolimus]
- fiber score / MBP score ([1]; 1 µM): 0.687
- fiber score / MBP score ([1]; 5 µM): 0.587
- myelination ([2]; 1 µM): -24.6 (inactive)
- myelination ([2]; 5 µM): -22.8 (inactive)

Structure (SMILES): CC1CCN(CCCC(=O)c2ccc(F)cc2)CC1 [Melperone hydrochloride]
- fiber score / MBP score ([1]; 1 µM): 0.816
- fiber score / MBP score ([1]; 5 µM): 0.519
- myelination ([2]; 1 µM): -4.39 (inactive)
- myelination ([2]; 5 µM): -12.5 (inactive)

Structure (SMILES): CC(=O)Nc1ccc(CC(=O)O)cc1 [Actarit]
- fiber score / MBP score ([1]; 1 µM): 0.756
- fiber score / MBP score ([1]; 5 µM): 0.778
- myelination ([2]; 1 µM): -13.9 (inactive)
- myelination ([2]; 5 µM): -10.1 (inactive)

Structure (SMILES): CN1CCN(CCCN2c3ccccc3Sc3ccc(Cl)cc32)CC1 [Prochlorperazine]
- fiber score / MBP score ([1]; 1 µM): 0.297
- fiber score / MBP score ([1]; 5 µM): 1.56
- myelination ([2]; 1 µM): -45.4 (inactive)
- myelination ([2]; 5 µM): -29.6 (inactive)

Structure (SMILES): CCCCCCNC(=O)n1cc(F)c(=O)[nH]c1=O [Carmofur]
- fiber score / MBP score ([1]; 1 µM): 0.54
- fiber score / MBP score ([1]; 5 µM): 0.729
- myelination ([2]; 1 µM): -30.6 (inactive)
- myelination ([2]; 5 µM): -14.4 (inactive)

Structure (SMILES): Cc1ccc(NC(=O)c2ccc(CN3CCN(C)CC3)cc2)cc1Nc1nccc(-c2cccnc2)n1 [Imatinib mesylate]
- fiber score / MBP score ([1]; 1 µM): 0.424
- fiber score / MBP score ([1]; 5 µM): 0.773
- myelination ([2]; 1 µM): -5.16 (inactive)
- myelination ([2]; 5 µM): 37.1 (inactive)

Source: the supplement of paper PMC4840960
